In ChEMBL document CHEMBL3988442, “University of Dundee, Small-Polar-MMV Screening Library” (2021) one finds Percent Effect data, which are given here for 21 molecules.

SMILES strings stand for the structures.

The experiment addresses AMP-activated protein kinase, AMPK (Homo sapiens) (UniProt P54646+O43741+P54619+Q9UGJ0+Q9Y478+Q13131+Q9UGI9). Nature of the experiment: AMP-dependent Kinase enzyme assay. An in vitro enzyme assay that detects ADP turnover that is directly proportional to AMPK activity. This uses naive AMPK that is activated during the assay with MK-8722. Type of experiment: functional. Further details: scale not given: direction of the effect not stated beside the values. Conditions: 30 µM.
In the case of `CNC(=O)CN(C)C(=O)c1ccc(-c2nc(C)cs2)cc1`, the Percent Effect was -2.2%.
Take `Cc1ccc(OCc2occc2C(=O)O)cc1`: the Percent Effect turned out to be 12.4%.
With `CN1CCC(NC(=O)c2cc(Br)cc(Cl)c2O)C1=O` (stereo unspecified) the figure was 11.8%.
With `O=C(NC1CC1)C1CNCCN1C(=O)CCOc1ccccc1` (stereo unspecified) the figure was 4.98%; with `O=C(O)c1cn(CC2CCCN(c3ccc4ccccc4n3)C2)nn1` (stereo unspecified), -0.883%.
With `CCN(CC)S(=O)(=O)NCC1Cc2ccccc2O1` (stereo unspecified) the figure was -0.544%; with `COCCC(C)NCc1ccccc1-n1ccnc1` (stereo unspecified), -0.71%; with `Cc1ncc(C(=O)N2CCOC(C(=O)N3CCCCC3)C2)c(C)n1` (stereo unspecified), -4.59%.
Consider `COc1ccc(OC2CCN(C(=O)c3cnc(C)s3)CC2)cc1`, for which the Percent Effect was -2.19%.
For `COC(=O)c1ccc(Cn2cnc(C#N)n2)cc1`, the Percent Effect came to 1.34%.
Take `COc1cccc(S(=O)(=O)N2CCOC(C)(C(N)=O)C2)c1` (stereo unspecified): the Percent Effect is 22.4%.
With `O=C(NCc1nnc2n1CCC2)c1ccc(Br)s1` the figure was -4.78%.
With `Cc1ccccc1C(CC(=O)N1CCc2sccc2C1)NC(N)=O` (stereo unspecified) the figure was 11.7%; with `Cc1[nH]nc(CCC(=O)N2C[C@H]3CC[C@@H]2CN(C(=O)N(C)C)C3)c1C`, 0.209%.
With `CN(C)C(C(=O)N1CCC(c2ncc[nH]2)CC1)c1ccc2c(c1)OCO2` (stereo unspecified) the figure was 1.17%.
Consider `c1ccc(CN2CCN(C3CCOC4(CCOCC4)C3)CC2)nc1` (stereo unspecified), for which the Percent Effect was -0.926%.
With `CCS(=O)(=O)N1CCN(C(C)c2ncc(-c3ccccc3)o2)CC1` (stereo unspecified) the figure was -3.96%; with `CCNC(=O)c1ccc(NC2CCOC3(CCCCC3)C2)nn1` (stereo unspecified), 3.88%.
With `Cc1cc(C)c(C#N)c(N2CCC3(CCCN(CCO)C3=O)C2)n1` (stereo unspecified) the figure was 8.35%; with `CCOCCN1CCN(c2ncccc2C#N)CC1CC` (stereo unspecified), 4.43%; with `Cc1ncc(C(=O)N2CCCC2c2c(C)nn(C)c2C)s1` (stereo unspecified), 1.37%.
